Laboratory results taken from PubChem BioAssay (NCI).
About 83,000 compounds went through this panel and 20% of them were active in at least one assay; those are over-represented in the sample as a whole.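 Percent growth is the endpoint: 0 to 100 indicates growth inhibition (40 means 60% inhibition), 0 means no net growth, and negative values indicate cell death.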 Values without a mark were called inactive. Activity calls are given as the source filed them. Rule for the calls: active = growth percent below 10; inactive = the rest.

system: DU-145 prostate; assay: NCI-60 one-dose screen, 48 h (100 = growth as untreated, 0 = no growth, -100 = all killed); conditions: 10 µM unless noted

| SMILES | growth |
| --- | --- |
| O=C(Nc1cccc(Cl)c1)Nc1nc2cc([N+](=O)[O-])ccc2o1 | 52.7% |
| COc1ccc(NC(=O)CCCCCCNC(=O)C(O)(O)C(F)(F)F)cc1 | 28.7% |
| CC(=O)N(O)CCCCCNC(=O)CCC(=O)N(O)CCCCCNC(=O)CCC(=O)N(O)CCCCCN(CCCCCCCCCC[P+](c1ccccc1)(c1ccccc1)c1ccccc1)CCCCCCCCCC[P+](c1ccccc1)(c1ccccc1)c1ccccc1 | 14.9% |
| Cc1cc(Br)ccc1-n1cc(C#N)c(N)c1C(=O)c1ccc(Br)cc1 | 119% |
| CN(C)S(=O)(=O)c1ccc(-c2nc(C(Cl)Cl)nc3cc(-c4ccccc4)nn23)cc1 | 79.2% |
| CN1CCN(c2ccc(Nc3nc(NCCNC(=O)c4ccc(F)cc4)c4sccc4n3)cc2)CC1 | 87.8% |
| O=[N+]([O-])c1ccc(NC(=S)NNC(=S)Nc2ccc(Br)cc2)cc1 | 104% |
| C/C(=N\NC(=O)/C=C/CC(=O)O)c1nnn(-c2ccc([N+](=O)[O-])cc2)c1C | 104% |
| CN1CCN(c2ccc(Nc3nc(NCCCNS(=O)(=O)c4ccc(F)cc4)c4sccc4n3)cc2)CC1 | 72.6% |
| N#CC1=C2NCCCNc3oc(nc3C#N)Cc3ccccc3CC(=N1)O2 | 99% |
| COc1ccccc1/C=C1\Oc2ccc(O)c(O)c2C1=O | 98.4% |
| COc1ccc(NC2=C(Br)C(=O)C(C)=C(C)C2=O)cc1OC | 109% |
| O=C(Nc1ccc(N=Cc2c(O)[nH]c3ccccc23)cc1)Nc1ccc(S(=O)(=O)Nc2ncccn2)cc1 | 110% |
| NC(=O)c1c(NC(=O)c2ccc(C(F)(F)F)cc2)sc2c1CCC(=O)C2 | 59% |
| O=C(/C=C/c1cccc(Br)c1)c1cccc(OCCCCOc2cccc(C(=O)/C=C/c3cccc(Br)c3)c2)c1 | 109% |
| O=C(CCCCCCNC(=O)c1csc(Br)n1)NO | 26.7% |
| CC1CC(=O)C2=C(C1)Nc1ccc(Br)cc1CC2c1c[nH]c2ccc(Br)cc12 (configuration not stated) | 71.6% |
| C#CCN(C)CCCOc1ccc(NCc2ccc(C(=O)NO)cc2)cc1Cl | 25.7% |
| CC(=O)Nc1nc(C)c(-c2csc(Nc3ccccc3)n2)s1 | 30% |
| Cc1csc(/N=C(N)/N=C(\N)c2cccc(C#N)c2)n1 | 97.8% |
| Clc1cccc(/C=N/Nc2nc(N/N=C/c3cccc(Cl)c3)nc(N3CCCCC3)n2)c1 | 94.6% |
| O=C1[C@H]2Cc3c([nH]c4ccccc34)[C@H](c3ccc(Br)cc3)N2C(=O)CN1C1CCN(CC2CCCCC2)CC1 | 79.4% |
| Cc1[nH]c(C(=O)Nc2ccc(C(=O)NCC3CCNCC3)cc2OC(C)C)c(Cl)c1Cl | 80.2% |
| CCN(CC)S(=O)(=O)c1ccc(-c2nc(C(Cl)Cl)nc3cc(-c4ccc(F)cc4)nn23)cc1 | 16% |
| C/C(=N/N)c1nnn(-c2ccc(Br)cc2)c1C | 108% |
| CC1=C(C)C(=O)C(Nc2cccc(C)c2)=C(Br)C1=O | 104% |
| Cc1ccc(C(=O)Nc2ccc(CNCCN3CCNCC3)c(C(F)(F)F)c2)cc1C#Cc1cnc2cccnn12 | 6.09% (active) |

system: K-562 leukemia; assay: as above; conditions: 10 µM unless noted

| SMILES | growth |
| --- | --- |
| C#C[C@]1(O)CC[C@H]2[C@@H]3CC=C4c5sc(Nc6cc(C)cc(C)c6)nc5CC[C@]4(C)[C@H]3CC[C@@]21C | 0.356% (active) |
| CCCC[n+]1ccc(SCC(=O)n2ccc3ccccc32)c2ccccc21 | 66.9% |
| CC(C)(C)c1cc(NC(=O)Nc2ccc(-c3cn4c5c(sc4n3)CCc3cn(CCCN4CCCCC4)cc3-5)cc2)no1 | 3.01% (active) |
| CCCCCCNC(=O)Oc1ccc(/C(=C(/C)c2ccc(OC)cc2)c2ccc(OCCN3CCCCCC3)cc2)cc1 | 2.71% (active) |
| Cn1cc(-c2cc3ncnc(Nc4ccc(CC(=O)Nc5nc(C(C)(C)C)cs5)cc4)c3s2)cn1 | 16.2% |
| O=C(CCCCCC/C=C\c1csc(Br)n1)NO | 50.5% |
| COc1ccc(C(=O)c2c(N)c(C#N)cn2-c2ccc(Cl)cc2Cl)cc1 | 93.6% |
| Cc1ccc2c(n1)C(=O)C(Cl)=C(Nc1cccc(C(F)(F)F)c1)C2=O | 3.08% (active) |
| O=C1[C@H]2Cc3c([nH]c4ccccc34)[C@H](c3ccc(Cl)cc3)N2C(=O)CN1C1CCN(CC2CCCCC2)CC1 | 6.81% (active) |
| COc1ccc(/C=N/NC(=O)c2c(N)nn(C)c2Nc2ccccc2)cc1 | 19.2% |
| Fc1ccc2nc(-c3cnn4cccnc34)sc2c1 | 86.2% |
| O=C(/C=C/c1cccc(F)c1)c1cccc(OCCCCOc2cccc(C(=O)/C=C/c3cccc(F)c3)c2)c1 | 100% |
| O=C(COc1ccc(/C=C2\C(=O)Nc3ccc(Cl)cc32)cc1)Nc1ccc(Cl)cc1 | 28.2% |
| O=C(Nc1cccc(Cl)c1)Nc1nc2cc([N+](=O)[O-])ccc2o1 | 37.8% |
| COc1ccc(NC(=O)CCCCCCNC(=O)C(O)(O)C(F)(F)F)cc1 | 21.7% |
| CC(=O)N(O)CCCCCNC(=O)CCC(=O)N(O)CCCCCNC(=O)CCC(=O)N(O)CCCCCN(CCCCCCCCCC[P+](c1ccccc1)(c1ccccc1)c1ccccc1)CCCCCCCCCC[P+](c1ccccc1)(c1ccccc1)c1ccccc1 | 9.98% (active) |
| Cc1cc(Br)ccc1-n1cc(C#N)c(N)c1C(=O)c1ccc(Br)cc1 | 119% |
| CN(C)S(=O)(=O)c1ccc(-c2nc(C(Cl)Cl)nc3cc(-c4ccccc4)nn23)cc1 | 52.2% |
| CN1CCN(c2ccc(Nc3nc(NCCNC(=O)c4ccc(F)cc4)c4sccc4n3)cc2)CC1 | 19.8% |
| O=[N+]([O-])c1ccc(NC(=S)NNC(=S)Nc2ccc(Br)cc2)cc1 | 49.1% |

| SMILES | growth |
| --- | --- |
| C/C(=N\NC(=O)/C=C/CC(=O)O)c1nnn(-c2ccc([N+](=O)[O-])cc2)c1C | 103% |
| CN1CCN(c2ccc(Nc3nc(NCCCNS(=O)(=O)c4ccc(F)cc4)c4sccc4n3)cc2)CC1 | 10.4% |
| N#CC1=C2NCCCNc3oc(nc3C#N)Cc3ccccc3CC(=N1)O2 | 12% |
| COc1ccccc1/C=C1\Oc2ccc(O)c(O)c2C1=O | 95.6% |
| COc1ccc(NC2=C(Br)C(=O)C(C)=C(C)C2=O)cc1OC | -7.89% (active) |
| O=C(Nc1ccc(N=Cc2c(O)[nH]c3ccccc23)cc1)Nc1ccc(S(=O)(=O)Nc2ncccn2)cc1 | 98% |
| NC(=O)c1c(NC(=O)c2ccc(C(F)(F)F)cc2)sc2c1CCC(=O)C2 | 7.94% (active) |
| O=C(/C=C/c1cccc(Br)c1)c1cccc(OCCCCOc2cccc(C(=O)/C=C/c3cccc(Br)c3)c2)c1 | 90.1% |
| O=C(CCCCCCNC(=O)c1csc(Br)n1)NO | 13.8% |
| CC1CC(=O)C2=C(C1)Nc1ccc(Br)cc1CC2c1c[nH]c2ccc(Br)cc12 (configuration not stated) | 21.6% |
| C#CCN(C)CCCOc1ccc(NCc2ccc(C(=O)NO)cc2)cc1Cl | 15.5% |
| CC(=O)Nc1nc(C)c(-c2csc(Nc3ccccc3)n2)s1 | 24.8% |
| Cc1csc(/N=C(N)/N=C(\N)c2cccc(C#N)c2)n1 | 43.5% |
| Clc1cccc(/C=N/Nc2nc(N/N=C/c3cccc(Cl)c3)nc(N3CCCCC3)n2)c1 | 83% |
| O=C1[C@H]2Cc3c([nH]c4ccccc34)[C@H](c3ccc(Br)cc3)N2C(=O)CN1C1CCN(CC2CCCCC2)CC1 | 6.13% (active) |
| Cc1[nH]c(C(=O)Nc2ccc(C(=O)NCC3CCNCC3)cc2OC(C)C)c(Cl)c1Cl | 10.6% |
| CCN(CC)S(=O)(=O)c1ccc(-c2nc(C(Cl)Cl)nc3cc(-c4ccc(F)cc4)nn23)cc1 | 34.6% |
| C/C(=N/N)c1nnn(-c2ccc(Br)cc2)c1C | 91.2% |
| CC1=C(C)C(=O)C(Nc2cccc(C)c2)=C(Br)C1=O | 2.13% (active) |
| Cc1ccc(C(=O)Nc2ccc(CNCCN3CCNCC3)c(C(F)(F)F)c2)cc1C#Cc1cnc2cccnn12 | -22.2% (active) |
